Test results: PubChem BioAssay
Unmarked numbers belong to inactive results. No rule for the calls is given here. Numbered stars: 1 amine (or outer) side, 2 acyl side, 3 side chain; on linkers, the order of the positions; unused ones are H or OH. Bridge positions count the residues as written; N and C are the ends. Square brackets hold non-standard residues; d marks the D form. Peptide text beside a SMILES is read from it. * marks the point of attachment. ξ: configuration not given here. ΔAla(Z-3-ureido) = NC(=O)N/C=C(\N)C(=O)O; X2 = NC1=NC(O)CC(C(N[*:1])C(=O)[*:2])N1; ξβ3hOrn = NCCCC(N)CC(=O)*; Dap = NC[CH](N)C(=O)O

test: compounds altering viability of human ES cells (AID 493140); details: human embryonic stem cell survival screen; hits give high values;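 also: cells exposed to compounds for four days before counting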

| SMILES | survival |
| --- | --- |
| Cc1cc(=O)c2c(O)c3c(O)cc(O)c4c5c(O)cc(O)c6c(O)c7c(=O)cc(C)c8c1c2c(c34)c(c65)c78 | 52.2 |
| CCCCC/C=C\C[C@@H]1O[C@H]1C(O)/C=C\C/C=C\CCCC(=O)O (stereo not given in full) | 86.8 |
| CCCCC[C@H](O)/C=C/C=C\C=C\[C@@H](O)C/C=C\CCCC(=O)O | 135 |
| CCCCC[C@H](O)/C=C/C=C\CCCCCCCCCC(=O)O | 73.3 |
| CCCCC/C=C\C/C=C\C=C\[C@@H](O)C/C=C\CCCC(=O)O | 129 |
| C[C@@H](O)CCC[C@H](O)/C=C/[C@@H]1[C@@H](C/C=C\CCCC(=O)O)[C@@H](O)C[C@H]1O | 102 |
| CC/C=C\C/C=C\C/C=C\C/C=C\C=C\C(O)CCCC(=O)O (stereo not given) | 128 |
| NCCCC(N)CC(=O)NC1CNC(=O)C(C2CC(O)N=C(N)N2)NC(=O)/C(=C/NC(N)=O)NC(=O)C(CO)NC(=O)C(CO)NC1=O (stereo not drawn) (ξβ3hOrn-[Dap]SS[ΔAla(Z-3-ureido)][X2]; lactam 1-C; configuration not given here) | 10.8 |
| CCCCC/C=C\C\C=C/C=C/C=C/[C@@H](SCC(NC(=O)CCC(N)C(=O)O)C(=O)NCC(=O)O)[C@@H](O)CCCC(=O)O (stereo not given in full) | 90.2 |
| CCCCC/C=C\C/C=C\C/C=C\C=C\C(O)CCCC(=O)O (stereo not given) | 122 |
| CCCCCC#CC[C@@H](O)/C=C/C=C/C=C\[C@@H](O)CCCC(=O)O | 71.7 |
| CCCCCCCCCCCCC/C=C/[C@@H](O)[C@H](COP(=O)([O-])OCC[N+](C)(C)C)NC(=O)CCCCCCCCCCCCCCCCC | 81.8 |
| CCCCC[C@H](O)/C=C/[C@H]1OC(O)C[C@H](O)[C@@H]1C/C=C\CC(=O)O (stereo not given in full) | 117 |
| CC(=O)CC(=O)[C@@]1(O)CC[C@H]2[C@@H]3C=C(C)C4=CC(=O)CC[C@@H]4[C@H]3CC[C@@]21C | 10.6 |
| CN(C)CCCO[C@H]1[C@@H](C(O)CO)OC2OC(C)(C)O[C@H]21 (stereo not given in full) | 7.5 |
| C=C(C)[C@@H]1CC[C@]2(CO)CC[C@]3(C)[C@H](CC[C@@H]4[C@@]5(C)CCC(O)C(C)(C)[C@@H]5CC[C@]43C)[C@@H]12 (stereo not given in full) | 7.33 |
| CCCCC[C@H](O)/C=C/[C@@H]1[C@@H](CC(=O)CCC(=O)O)[C@@H](O)C[C@H]1O | 104 |
| CCCCCC(O)/C=C/C=C\CCCCCCCC(=O)O (stereo not given) | 49.5 |
| N#CC(C#N)=C(N)/C(C#N)=C/c1cc(O)c(O)c(O)c1 | 82.2 |
| CCCCC/C=C\C\C=C/C=C/C=C/[C@@H](SCC(N)C(=O)O)[C@@H](O)CCCC(=O)O (stereo not given in full) | 107 |
| CCCCC[C@H](O)/C=C/C=C/C=C/[C@@H](O)C/C=C\CCCC(=O)O | 92.6 |
| CC(C)C[C@H](NC(=O)[C@H](CCC(=O)O)NC(=O)CNC(=O)c1ccc(/C=C/C(=O)O)cc1)C(N)=O | 88.2 |
| CCCCC/C=C\C[C@@H](O)/C=C/C=C/C=C/[C@@H](O)CCCC(=O)O | 77.1 |
| CCCCC/C=C\C[C@H](O)/C=C/C=C/C=C/[C@@H](O)CCCC(=O)O | 96.2 |
| C=CCN1/C(=C\CO)[C@@H]2C[C@@H]3[C@H]1CC[C@@]31c3ccccc3N3/C=C4\C5N(/C=C/2C31)c1ccccc1[C@@]51CC[C@@H]2[C@H]1C[C@H]4/C(=C/CO)N2CC=C (stereo not given in full) | 26.5 |
| CCCCC/C=C\C=C\C(O)CCCCCCCC(=O)O (stereo not given) | 83.9 |
| CCCCC/C=C\C/C=C\C[C@H](O)/C=C/C=C\CCCC(=O)O | 91.5 |
| CCCCCCCCCCCCC/C=C/[C@@H](O)[C@@H](N)COP(=O)(O)O | 87.9 |
| O=C(O)c1cc(NCc2cc(O)ccc2O)ccc1O | 90.2 |
| O=C(O)CCCC/C=C\C[C@@H](O)/C=C/C=C/C=C\[C@@H](O)CCCC(=O)O | 96.1 |
